Results as given in PubChem BioAssay AID686979 (National Center for Advancing Translational Sciences (NCATS), 2013).
The campaign covered roughly 420,000 compounds. About 50,000 (12%) were called active. Inconclusive results (about 26%) are left out. Many of the other results were omitted from the sample, so actives are more common in it than they were. Values without a mark were called inactive. The call rests on the fitted dose curve; in most records, active means well fitted inhibition curve with a large enough effect; inconclusive means small, poorly fitted or top-dose-only effect; inactive means flat fitted curve, though single readings scatter.

Assay: qHTS for Inhibitors of human tyrosyl-DNA phosphodiesterase 1 (TDP1): qHTS in cells in presence of CPT; further: nearly all actives have a fitted effect of over 55% in size
Conditions: chicken DT40 Tdp1-/-;hTDP1 cells + 20 nM CPT, ATP luminescence, 48 h; series mostly up to 46.2 µM; activity change, negative = growth inhibition: at the top concentration
Outline: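 Chicken DT40 Tdp1-/- cells stably complemented with human TDP1 were seeded at 400 cells/well in medium containing 20 nM camptothecin, exposed to pin-transferred compounds, and grown at 37 °C for at least 48 hr. Viability was read as ATP luminescence.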
On the % scale 0 is the no-effect control and ±100 the full control effect; potency means the concentration at half of the fitted maximal effect.

Point of comparison: CC(OC(=O)CCc1nc(=O)c2ccccc2n1C)C(=O)NCc1ccc2c(c1)OCO2 (stereo unspecified), “activity change, negative = growth inhibition” value 5.95%. Against it:
- Cc1nn(C)cc1N1C(=O)c2cccc3c(N)ccc(c23)C1=O — lower, 2.78%
- CN1C(=O)c2cccc3c(N)ccc(c23)C1=O — lower, -22.8%
- NC1=NC(c2cc(F)cc(F)c2)n2c(nc3ccccc32)N1 (stereo unspecified) — lower, 3.45%
- CS(=O)(=O)C1=NN2C(=N)/C(=C\c3ccc(OCCOc4ccccc4)cc3)C(=O)N=C2S1 — higher, 16%
- Cc1ccc(NC2CCCN(C(=O)CCC3(C)CC3)C2)cc1C (stereo unspecified) — lower, -24.4%
- CCCCN(CC)CCCNC(=O)Cn1ncc2c([nH]c3ccc(C)cc32)c1=O — lower, -20%
- Cc1nn(CC(=O)N2CCCCC2)c(=O)c2nn(-c3ccccc3)c(C)c12 — lower, -16%
- COc1ccccc1CNC(=O)Cn1c(=O)oc2cc(Cl)ccc21 — lower, -27.3%
- CC(Sc1nncs1)C(=O)NCc1ccc2c(c1)OCO2 (stereo unspecified) — lower, 4.18%
- Cc1nn(C(C)C(=O)N2CCOCC2)c(=O)c2nn(-c3ccccc3)c(C)c12 (stereo unspecified) — higher, 8.07%
- Cc1nc2c(C(=O)NCc3ccc4c(c3)OCO4)c[nH]n2c(=O)c1Cc1ccccc1F — lower, -16.8%
- COc1ccccc1CNC(=O)Cn1cc2c(n1)CCCC2 — lower, 5.72%
- CN(CCC1CCOCC1)C(=O)CC1C(=O)NCCN1Cc1cccc(F)c1 (stereo unspecified) — lower, -1.92%
- CC1CC(C)CN(CCOc2cccc3ccccc23)C1 (stereo unspecified) — lower, -22.3%
- O=C(Nc1ccc([N+](=O)[O-])cc1)OCCc1ccccn1 — lower, -1.97%
- COc1ccc(CN2CCOc3c(cc(-c4ncc(C(F)(F)F)cc4Cl)cc3OCC3CCCO3)C2)c(O)c1 (stereo unspecified) — lower, -9.5%
- O=C(CN1C(=O)NC2(CCOc3ccccc32)C1=O)NCc1ccc(F)cc1 (stereo unspecified) — lower, -2.81%
- O=C(NCCCn1ccnc1)C(=O)c1cn(CC(=O)N2CCCCCC2)c2ccccc12 — lower, 0.0855%
- CC(C)NC(=O)c1nn(-c2ccccc2F)nc1CO — lower, -8.52%
- CC1(C)NC(=O)N(CC(=O)Nc2ccc(-c3ccccc3)cc2)C1=O — lower, -0.421%
- Cc1nnsc1C(=O)N/N=C/c1ccccc1Cl — lower, -6.37%
- O=C(Cc1ccccc1)N/N=C/c1ccc(Cl)cc1Cl — lower, -18.1%
- C=CCOc1ccccc1NC(=O)CN1C(=O)CNC1=O — lower, -0.254%
- COc1ccc(CCN2C(=O)C(C)=C(C)C2=O)cc1OC — lower, -24.1%
- COc1ccc(CCN2CNc3c(c(=O)n(C)c(=O)n3C)C2)cc1OC — lower, -7.71%
- O=S(=O)(c1ccc(-c2ccno2)s1)N1CCCCC1 — lower, -29.3%
- COc1cccc(/C=C2\C=C(c3ccc(C)cc3)OC2=O)c1OC(C)=O — higher, 8.2%
- COCc1c(C(=O)N/N=C\c2cccnc2)nnn1-c1nonc1N — lower, 0.229%
- CCCCNC(=O)C(=O)c1ccccc1NC(C)=O — lower, -7.11%
- c1ccc(CCc2ccccn2)cc1 — lower, -4.92%
- Cc1ccc(CC2CC(=O)N(c3nc(C)cc(C)n3)C2=O)cc1 (stereo unspecified) — higher, 16.3%
- CC(=O)N1CC(C)c2scc(C)[n+]2-c2ccccc21 (stereo unspecified) — lower, -10.7%
- NNC(=O)c1nnn(-c2nonc2N)c1CN1CCCC1 — lower, -7.28%
- CCOC(=O)c1nnn(-c2nonc2-n2cccc2)c1CN1CCOCC1 — lower, -16.2%
- CCOC(=O)C1(Cc2cccc(OC)c2)CCCN(C(=O)CCSC)C1 (stereo unspecified) — lower, -3.48%
- CC1(c2ccccc2)NC(=O)N(CC(=O)N2CC(=O)Nc3ccccc32)C1=O (stereo unspecified) — higher, 30.7%
- Nc1nc2c(ncn2[C@@H]2O[C@H](CNS(=O)(=O)N3CCc4ccccc4C3)[C@@H](O)[C@H]2O)c(=O)[nH]1 — higher, 10.7%
- CC(C)Sc1nc(N)nc2c1ncn2C1OC(CO)C(O)C1O (stereo unspecified) — lower, -26.9%
- COC(=O)CNS(=O)(=O)c1ccc(Cc2ccc(S(=O)(=O)NCC(=O)OC)cc2)cc1 — lower, -25.3%
- CCCn1c(SCC(N)=O)nnc1C(C)C — lower, -3.06%
- CCn1c(SCC(=O)Nc2ccc3c(c2)OCCO3)nnc1C(C)C — lower, 0.283%
- O=C(CSc1nc2ccccc2c(=O)n1CCCO)N1CCc2ccccc21 — lower, -21.9%
- CCC(=O)N1CCCc2ccccc21 — higher, 7.34%
- CC(C)CNC(=S)NNC(=O)c1ccccc1OC(F)F — lower, 3.45%
- CC(=O)Nc1ccc(S(=O)(=O)Oc2ccc(Br)cc2C(=S)N2CCOCC2)cc1 — lower, -28.2%
- CCOc1cc(C(=S)N2CCOCC2)ccc1OS(=O)(=O)c1ccc(Br)cc1 — lower, 0.241%
- O=[N+]([O-])c1ccccc1NCc1ccccc1Cl — higher, 12.7%
- N/C(=N/O)c1cccn1Cc1ccccc1[N+](=O)[O-] — lower, -10.3%
- O=C(O)c1ccc(S(=O)(=O)c2ccccc2)s1 — higher, 25.9%
- O=C(N=C1SC2CS(=O)(=O)CC2N1Cc1ccccc1)c1ccccc1 (stereo unspecified) — lower, -29.9%
- COC(=O)c1sccc1NS(=O)(=O)c1ccc(F)cc1F — lower, -12.9%
- COc1ccc(S(=O)(=O)Nc2ccc3cn[nH]c3c2)cc1[N+](=O)[O-] — lower, -29%
- O=C(O)c1ccccc1/C=N/Nc1ccc(S(=O)(=O)Nc2ccc(Cl)cc2)cc1[N+](=O)[O-] — lower, -4.1%
- CN(Cc1ccc(F)cc1Cl)S(=O)(=O)c1cccs1 — lower, -6.15%
- Cn1cc(C(=O)c2ccc(Cl)cc2Cl)cc1C(=O)NN — lower, -12%
- Cc1ccc(S(=O)(=O)CC(=O)Nc2nnc(C)s2)cc1 — higher, 10.5%
- CCOC(=O)c1ccc(NC(=O)CCS(=O)(=O)c2ccc3c(c2)oc(=O)n3C)cc1 — lower, -4.86%
- CC(C)Cc1nnc(NC(=O)CCc2ccccc2)s1 — lower, -0.358%
- CCOc1ccc(OCC)c(NC(=O)CCS(=O)(=O)c2ccc(C)cc2)c1 — lower, -26.2%
- O=C1C(=O)N(CCN2CCOCC2)C(c2cccc(Cl)c2)/C1=C(/O)c1ccc2c(c1)OCO2 (stereo unspecified) — higher, 13.7%
- CN(CC(O)COc1ccc(S(=O)(=O)N2CCOCC2)cc1Cl)C1CCCCC1 (stereo unspecified) — lower, -8.6%
- CCCCOc1ccc(N(CC(=O)NC(C)C)C(=O)CCC(=O)Nc2ccccn2)cc1 — higher, 10.3%
- O=C(Cc1cccs1)N/N=C/c1ccc(OCc2ccccc2)cc1 — lower, 2.58%
- O=C(NN1C(=O)C2C3C=CC(C4CC34)C2C1=O)c1ccc(Cl)cc1 (stereo unspecified) — lower, -0.451%
- O=C(N/N=C/c1cccc(O)c1)c1cc2c(ccc3ccccc32)o1 — lower, -24.9%
- Cc1ccc(NC(=O)c2cc3ccccc3o2)cc1 — lower, 1.36%
- O=C(N/N=C/c1coc2ccccc2c1=O)c1cc2ccccc2o1 — lower, -2.89%
- O=C(N/N=C/c1c[nH]c2ccccc12)c1ccccc1O — higher, 11.7%
- N=c1oc2ccccc2cc1C(=O)N/N=C/c1ccccc1 — lower, -5.9%
- O=C(O)c1cccc(NC(=S)N/N=C/c2c[nH]c3ccccc23)c1 — higher, 10.2%
- CCOC(=O)c1ccc(NC(=O)C2CC(=O)N(c3ccc4c(c3)OCCO4)C2)cc1 (stereo unspecified) — lower, -27%
- O=C1CCCC(O)=C1N=Nc1ccc2ncsc2c1 — lower, 4.68%
- NNC(=O)CSc1nnc(-c2ccccc2)n1-c1ccccc1 — lower, -1.97%
- CCCCn1c(N)c(N(CCOC)C(=O)c2sc3ccccc3c2Cl)c(=O)[nH]c1=O — lower, 4.55%
- CC[C@H](C)C(=O)N[C@H]1CCCN1C(=O)/C=C/c1ccccc1 — higher, 8.02%
- O=S(=O)(NCCS(=O)(=O)N1CCN(c2ccccc2)CC1)c1ccc(F)cc1 — higher, 11.5%
- O=C(Nc1ccccc1Cl)NC1(C(=O)N2CCOCC2)CCCCC1 — lower, -8.94%
- COc1cc2c(cc1OC)C(=O)NCC(C)(C)O2 — lower, -1.92%
- Cc1cc(C)cc(NC(=O)Cn2cnc3c(nnn3Cc3ccc(F)cc3)c2=O)c1 — lower, -5.08%
- CCCCCn1c(=O)[nH]c2cc(C(=O)NCCCN3CCCCC3C)ccc2c1=O (stereo unspecified) — lower, 0.222%
- COCCn1c(=O)[nH]c2cc(C(=O)NCc3cccnc3)ccc2c1=O — higher, 7.55%
- O=C(NC1CCCCC1)c1ccc2c(=O)n(CC3CCCO3)c(=O)[nH]c2c1 (stereo unspecified) — lower, 2.52%
- CC(C)n1c(=O)[nH]c2cc(C(=O)Nc3ccccc3)ccc21 — lower, -8.55%
- O=C(NCc1ccccc1)c1ccc2c(c1)nc1n2CCCCC1 — lower, -4.9%

For CCN1C(=O)c2cccc3c(N)ccc1c23, the Potency was 11.6 µM (active).
With Cc1ccc(-n2nc3c(=O)n(C(C)C(=O)NCc4ccc5c(c4)OCO5)nc(C)c3c2C)cc1 (stereo unspecified) the Potency was 18.4 µM (active).
In the case of COc1ccc(CNC(=O)C(C)n2nc(C)c3c(C)n(-c4ccccc4)nc3c2=O)c(OC)c1 (stereo unspecified), the Potency is reported as 16.4 µM (active).
With COc1ccccc1CNC(=O)Cn1nc(C)c2nn(-c3ccc(Cl)cc3)c(C)c2c1=O the Potency was 20.6 µM (active).
In the case of O=C(CSc1nnc(SCc2ccc(Cl)cc2)s1)N/N=C/c1ccccc1Cl, the Potency is reported as 18.4 µM (active).
For COc1ccc(CCn2cc3c(c2-c2ccc(Br)cc2)c(=O)n(C)c(=O)n3C)cc1OC, the Potency was 23.1 µM (active).
With CCCCNC(=O)Nc1c(C)cc(SC#N)cc1C the Potency was 18.4 µM (active).
For CCOC(=O)c1nnn(-c2nonc2-n2cccc2)c1CN1CCC(C(=O)OCC)CC1, the Potency was 18.4 µM (active).
With COC1C(CO)OC(n2cnc3c(=S)nc(N)[nH]c32)C1O (stereo unspecified) the Potency was 16.4 µM (active).
With CCCn1c(SCC(=O)c2ccc3c(c2)OCCO3)nnc1C(C)C the Potency was 23.1 µM (active).
With Cn1c(SCC(=O)N2CCCc3ccccc32)nc2ccccc2c1=O the Potency was 7.31 µM (active).
For O=S(=O)(Oc1ccccc1C(=S)N1CCOCC1)c1ccc(Cl)cc1, the Potency was 16.4 µM (active).
In the case of O=c1c([N+](=O)[O-])cccn1Cc1ccc(F)cc1Cl, the Potency is reported as 11.6 µM (active).
With O=[N+]([O-])c1cc(S(=O)(=O)Nc2cccc(Cl)c2)ccc1N=Nc1c(O)[nH]c2ccccc12 the Potency was 20.6 µM (active).
For CCOC(=O)c1ccc(NC(=O)CCS(=O)(=O)c2ccc(C)cc2)cc1, the Potency was 18.4 µM (active).
With Cc1ccc(S(=O)(=O)CCC(=O)Nc2nnc(CC(C)C)s2)cc1 the Potency was 20.6 µM (active).
In the case of CSC(=S)N/N=C/c1c[nH]c2ccccc12, the Potency is reported as 0.651 µM (active).
For Cc1c(/C=N\NC(=O)c2cc3ccccc3o2)c2ccccc2n1C, the Potency was 3.66 µM (active).
With O=C(N/N=C/c1c[nH]c2ccccc12)c1cc2ccccc2o1 the Potency was 14.6 µM (active).
With CCCCCn1c(=O)[nH]c2cc(C(=O)Nc3cc(C)cc(C)c3)ccc2c1=O the Potency was 4.11 µM (active).
In the case of CCCCCn1c(=O)[nH]c2cc(C(=O)Nc3ccc(F)cc3)ccc2c1=O, the Potency is reported as 20.6 µM (active).
